# In PubChem BioAssay (NCATS):
# Records with an inconclusive call do not appear. A call without a number means that no potency is given here. Calls of active or inactive are those of the source. Calls come from the whole dose curve; as a rule, active = well fitted curve in the direction sought with a large enough effect; inconclusive = small, poorly fitted or top-dose-only effect, or another doubt; inactive = no such curve, though single readings can be large; an effect the other way counts as inactive or inconclusive.
# Target: Cytochrome P450 2C19 (Homo sapiens) (UniProt P33261)
# Assay: qHTS Assay for Inhibitors and Substrates of Cytochrome P450 2C19 (AID 899); note: nearly all actives have a fitted effect of over 60% in size; note: potency is the fitted concentration of half-maximal effect
# Details: recombinant CYP2C19, luciferin-H EGE luminescence; series mostly up to 11.4 µM
# Summary of the method: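 Signal comes from luciferase acting on luciferin released by CYP2C19-mediated hydroxylation of Luciferin-H EGE, 10uM (KM). Assay mix: 5nM enzyme, 50mM KPO4; 60 min at 37C with NADPH regeneration. Data normalized against 57uM ketoconazole.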
# Chain of Cytochrome P450 2C19 (Homo sapiens) (P33261 whole entry, looked up): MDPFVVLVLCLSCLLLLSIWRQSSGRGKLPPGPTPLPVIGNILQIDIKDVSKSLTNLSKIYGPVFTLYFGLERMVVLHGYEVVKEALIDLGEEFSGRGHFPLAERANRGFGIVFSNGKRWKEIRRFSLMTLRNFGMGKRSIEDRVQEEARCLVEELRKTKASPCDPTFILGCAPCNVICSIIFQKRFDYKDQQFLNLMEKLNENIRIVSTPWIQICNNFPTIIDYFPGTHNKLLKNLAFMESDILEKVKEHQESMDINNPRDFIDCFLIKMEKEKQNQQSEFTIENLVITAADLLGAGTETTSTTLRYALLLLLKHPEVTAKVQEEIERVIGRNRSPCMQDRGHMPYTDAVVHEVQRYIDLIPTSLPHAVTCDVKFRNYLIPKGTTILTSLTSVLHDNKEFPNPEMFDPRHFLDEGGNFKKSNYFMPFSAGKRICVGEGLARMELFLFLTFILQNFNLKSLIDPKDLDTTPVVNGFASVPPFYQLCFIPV
row,SMILES,Potency
1,COc1cccc([C@@H]2Oc3ccc(OC)cc3/C(=N/OC[C@@H](O)COCc3ccco3)[C@@H]2O)c1,1.58 µM (active)
2,COc1ccc(/C=C/N(CCc2ccc(OC)c(OC)c2)C(=O)C(F)(F)F)cc1,0.0794 µM (active)
3,COc1ccc(O[C@H]2C=C[C@@H](c3ccccc3)O[C@H]2COC(=O)CC/C(C)=N\O[C@@H](C)CN2CCCCc3nc(C)c(C)cc32)cc1,5.01 µM (active)
4,CCCNC(=O)OC[C@@H]1O[C@H](CCO/N=C2\c3cc(OC)ccc3O[C@H](c3cccc(OC)c3)[C@H]2O)C=C[C@@H]1Oc1ccc(OC)cc1,1.58 µM (active)
5,CCO[C@H](c1cc(OC)cc([N+](=O)[O-])c1OC)[C@H](C)/C=C\CC(=O)OC,0.398 µM (active)
6,C=C(C)C(O)/C=C/c1cccc(OC)c1 (stereo not given),0.0126 µM (active)
7,COC(=O)C/C=C\[C@@H](C)[C@@H](/C=N\OC[C@@H]1O[C@H](c2ccccc2)C=C[C@@H]1Oc1ccc(OC)cc1)OC,1.58 µM (active)
8,C=CC[C@@H]1C=C[C@H](Oc2ccc(C)cc2)[C@H](COC(=O)NCc2cccc3ccccc23)O1,1.26 µM (active)
9,Cc1ccc(S(=O)(=O)N[C@H]2COC(=O)[C@@H](Cc3ccccc3)NC(=O)[C@@H](C)COC(=O)C/C=C\[C@@H]2C)cc1,inactive
10,COCOc1ccc(Br)cc1C(=O)[C@H]1O[C@H]1c1cccc(OC)c1,0.0631 µM (active)
11,CCCCC#CC1C=CC(Oc2ccc(C(=O)OC)cc2)C(COC(=O)OCC)O1 (stereo not given),inactive
12,COc1ccc(/C=C/C2=CC3(C)CC2(C)C(c2ccc(OC)cc2)CC3=O)cc1 (stereo not given),inactive
13,COc1ccc(O[C@H]2C=C[C@@H](c3ccccc3)O[C@@H]2CO/N=C(\C)CCN2CCCCc3nc(C)c(C)cc32)cc1,2.51 µM (active)
14,OCC1OC(c2ccc3c(c2)OCO3)C=CC1Oc1cc(Cl)cc(Cl)c1 (stereo not given),0.0794 µM (active)
15,COc1cccc([C@@H]2Oc3ccc(OC)cc3/C(=N/O[C@@H](C)c3cc(-c4c(C)cc(C)cc4C)no3)[C@@H]2O)c1,1.58 µM (active)
16,C[C@@H](c1ccccc1)N1C(=O)[C@H]2[C@H]3[C@H](O)[C@H](O)C/C(=N/OC[C@@H](O)COCc4ccco4)[C@@H]3CC[C@@H]2C1=O,inactive
17,CCCNC(=O)OC[C@@H]1O[C@H](CCO/N=C\[C@@H](C)[C@H](OCc2ccccc2)C(C)C)C=C[C@@H]1Oc1ccc(OC)cc1,3.16 µM (active)
18,COC(=O)C[C@@H]1O[C@H]1[C@H](C)[C@@H](OC)C(C)C,3.98 µM (active)
19,C/C=C/OC(=O)NC(c1ccccc1)[C@]1(C(C)=O)CCOC1=O (stereo not given in full),0.158 µM (active)
20,CC(=O)OCC1OC(c2ccc3c(c2)OCO3)C=CC1OC(C)=O (stereo not given),0.316 µM (active)
21,C=CCC1C=CC(Oc2ccc(OC)cc2)C(COC(=O)c2ccc(Br)cc2)O1 (stereo not given),3.16 µM (active)
22,COc1ccc(O[C@H]2C=C[C@@H](c3ccccc3)O[C@H]2COC(=O)CC/C(C)=N\O[C@@H](C)c2cn([C@H]3COC[C@H]3O)nn2)cc1,2.51 µM (active)
23,COc1ccc(O[C@H]2C=C[C@@H](c3ccccc3)O[C@H]2CO/N=C\C[C@@H]2C=C[C@H](OC(C)=O)[C@H](COC(C)=O)O2)cc1,0.794 µM (active)

# System: not listed separately
# Assay: Confirmation and Secondary Assay for Modulators of Hemoglobin Beta Chain Splicing at IVS2 654 locus (AID 910);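 note: HeLa cells stably carrying EGFP split by mutant beta-globin IVS2-654 intron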
# Details: HeLa EGFP-654 splicing reporter, GFP fluorescence, 48 h; series mostly up to 46.1 µM
# Summary of the method: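 HeLa cells stably expressing EGFP interrupted by β-globin IVS2-654 intron, seeded overnight in Opti-MEM/2% FCS, then treated 2 days at 37 °C. Restored splicing read as total peak GFP intensity per well by laser scanning cytometry (488 nm excitation, 500–520 nm emission); 500 nM antisense PNA as control.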
row,SMILES,outcome
1,CC(=O)c1c(O)cc(O)cc1O,inactive
2,COc1ccc(-c2cc(=O)c3ccccc3o2)cc1,inactive
3,COc1c2c(cc3occ(-c4ccc5c(c4)OCO5)c(=O)c13)OC(C)(C)C=C2,inactive
4,COc1cc2c(cc1OC)-c1c(oc3cc(O)cc(O)c3c1=O)CO2,inactive
5,COc1ccc2c(c1)OC/C(=C/c1ccc(OC)c(OC)c1)C2=O,inactive
6,C=C1C2CC[C@@]3(C)C(c4ccoc4)OC(=O)C[C@@]13OC1CC(OC(C)=O)C(C)(C)C(CC(=O)OC)[C@@]12C (stereo not given in full),inactive
7,COc1cc(OC)c2c(=O)c(-c3ccc4c(c3)OCO4)coc2c1,inactive
8,COc1cc(O)c(C(=O)/C=C/c2ccc(O)c(OC)c2)c(OC)c1,inactive
9,COc1c(-c2coc3cc4c(cc3c2=O)CC(OC(C)=O)C(C)(C)O4)ccc2c1C=CC(C)(C)O2 (stereo not given),inactive
10,CC(C)=CCc1c(O)cc2occ(-c3ccc4c(c3)OCO4)c(=O)c2c1O,inactive
11,COc1cccc(-c2cc(=O)c3ccc(OC)cc3o2)c1,inactive
12,CC1(C)C(=O)C=C[C@@]2(C)C1C=C[C@@]1(C)C2CC[C@@]2(C)C(c3ccoc3)OC(=O)C3OC312 (stereo not given in full),inactive
13,O=C1C=CC(=C(c2ccc(O)cc2)c2ccc(O)cc2)C=C1,inactive
14,COc1cc(OC)c2c(OC)c(-c3ccc4c(c3)OCO4)c(=O)oc2c1,inactive
15,Nc1nc2c(ncn2C2OC(COC(=O)c3ccccc3)C(OC(=O)c3ccccc3)C2OC(=O)c2ccccc2)c(=O)[nH]1 (stereo not given),inactive
16,CC(=O)Oc1c(-c2ccccc2)oc2c(CC=C(C)C)c3c(c(OC(C)=O)c2c1=O)C=CC(C)(C)O3,inactive
17,COc1ccc(-c2cc(=O)c3ccccc3o2)cc1OC,inactive
